The list is not random: actives were taken first. Their share in the collection is about 2.4%.
D2 PAM-1 – HTS Assay for Positive Allosteric Modulators of the Human D2 Dopamine Receptor: Primary Screen for Potentiators; D(2) dopamine receptor (Homo sapiens), P14416; HEK293 T-REx D2, calcium flux, EC20 dopamine potentiation; potentiation, % at 10 µM; 340,000 tested, 0.34% active; AID 485347, 2010;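 active = potentiation over 3 SD above the plate norm, cut at about 30% in these data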; also: 0% is about no effect
Target sequence (P14416 whole entry, looked up): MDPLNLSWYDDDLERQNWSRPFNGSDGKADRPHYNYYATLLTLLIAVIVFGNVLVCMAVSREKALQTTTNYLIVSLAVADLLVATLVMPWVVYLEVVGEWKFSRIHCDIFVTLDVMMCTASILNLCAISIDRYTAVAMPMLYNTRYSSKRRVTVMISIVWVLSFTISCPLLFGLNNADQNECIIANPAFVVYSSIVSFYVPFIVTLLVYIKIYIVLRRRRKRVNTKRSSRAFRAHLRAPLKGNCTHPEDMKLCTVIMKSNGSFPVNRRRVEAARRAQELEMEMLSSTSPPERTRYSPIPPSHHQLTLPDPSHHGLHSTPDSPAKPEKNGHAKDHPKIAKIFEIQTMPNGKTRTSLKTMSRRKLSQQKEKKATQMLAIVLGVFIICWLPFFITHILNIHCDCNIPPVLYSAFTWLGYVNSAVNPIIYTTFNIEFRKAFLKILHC
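Potentiation of an EC20 dopamine calcium response is measured in a force-coupled, tetracycline-inducible Hek293 Trex D2 line. Compound-only kinetic reads over 180 s flag agonists before dopamine addition.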
D2 ag-1 – HTS Assay for Allosteric Agonists of the Human D2 Dopamine Receptor: Primary Screen for Agonists; D(2) dopamine receptor (Homo sapiens), P14416; HEK293 T-REx D2 cells, calcium flux agonist mode; activation, % at 2 µM; 340,000 tested, 0.53% active;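 active = activation over 3 SD above normal in the single-dose calcium agonist read, cut at about 30% in these data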; also: 0% is about no effect
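In this primary screen, compounds producing a positive calcium signal within 180 s of addition to tetracycline-induced, force-coupled HEK293 Trex D2 cells are flagged; cells are dye-loaded with a no-wash calcium kit beforehand.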
D2 antagonist – HTS Assay for Allosteric Antagonists of the Human D2 Dopamine Receptor: Primary Screen for Antagonists; HEK293 TREx D2 cells, calcium flux, dopamine EC80; 340,000 tested, 2% active; D(2) dopamine receptor (Homo sapiens), P14416; inhibition, % at 10 µM; in the data active = inhibition above about 30%; inactive = below that, where a call was filed; also: 0% is about no effect
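HEK293 T-REx D2 cells, tet-induced, calcium dye no-wash. Cpd pintool add, 180 s kinetic, then EC80 DA, 180 s kinetic. Ca flux read.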
D2 ag-2 – Beta-Arrestin HTS for Positive Allosteric Modulators of the Human D2 Dopamine Receptor: Agonists. D(2) dopamine receptor (Homo sapiens), P14416. DiscoveRx PathHunter D2 beta-arrestin, luminescence, 90 min; 100% = 57 uM dopamine signal. activation, % (test concentration not listed). 360,000 tested, 0.084% active; in the data active = activation above about 40%; inconclusive = between about 15% and that limit
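DiscoveRx PathHunter D2 beta-arrestin cells (2,100/well) attached overnight, then compound-stimulated 90 min at 37 C in HBSS/10 mM HEPES/0.1% Tween-20 buffer; beta-galactosidase complementation read by luminescence after 1 h at ambient temperature. Dopamine 57 uM final (EC100) as control.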
D2 PAM-2 – Beta-Arrestin HTS for Positive Allosteric Modulators of the Human D2 Dopamine Receptor: Potentiators. D(2) dopamine receptor (Homo sapiens), P14416. potentiation, % (no concentration beside the values). AID 624464, 2012. DiscoveRx D2 beta-arrestin cells, luminescence, 90 min; 100% = 57 uM dopamine signal. 360,000 tested, 0.23% active; in the data active = potentiation above about 50%; inconclusive = mostly about 30% to 49%
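PathHunter D2 cells, attached overnight at 37 deg C, received compound in DMSO plus dopamine at EC20 (50 nM final) for 90 min at 37 deg C. Beta-arrestin recruitment was read as luminescence after 1 h with detection reagent at ambient temperature.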
D3 arrestin ag – qHTS of D3 Dopamine Receptor Agonist: D3 Dopamine Receptor B-arrestin Agonist Confirmatory Assay; shares compounds with D2 ag-1; DiscoveRx D3 beta-arrestin cells, luminescence, 90 min; Potency, µM (highest dose often 76.9 µM), for inactives: top-dose activation, actives largely listed as activators; 2,300 tested, 4% active; AID 720506, 2013;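 also: potency is read from the fitted curve at half-maximal effect; 100% = dopamine control response; nearly all actives have a fitted effect of over 70% in size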
D2 ag-3 – qHTS of D3 Dopamine Receptor Agonist: D2 Dopamine Receptor B-arrestin Agonist Counterscreen. shares compounds with D2 ag-1. DiscoveRx PathHunter D2 beta-arrestin, luminescence, 90 min; response scale: percent relative to full dopamine signal. Potency, µM (titrated, usually from 76.9 µM), inactives show at the top dose activation, hits mostly activators. 2,300 tested, 5.9% active; also: potency is read from the fitted curve at half-maximal effect; % of control where 0% means no effect; nearly all actives have a fitted effect of over 70% in size
Starred values were filed as active, the others as inactive; ? = inconclusive; · = not tested or not shown. Unless noted, calls follow the shape of the dose curve; as a rule, active = well fitted activation curve with a large enough effect; inconclusive = small, poorly fitted or top-dose-only effect; inactive = flat fitted curve, though single readings scatter.

SMILES | D2 PAM-1 | D2 ag-1 | D2 antagonist | D2 ag-2 | D2 PAM-2 | D3 arrestin ag | D2 ag-3
CCOC(=O)Cn1c(=O)n(C2CCCCC2)c2nc(-c3ccc(C(C)C)cc3)nc(C(N)=O)c21 | 4.4 | -0.3 | · | · | · | · | ·
Cc1ccc(/C=N/NC(=O)c2nnn(-c3nonc3N)c2-c2cccs2)cc1 | 18.2 | 24.8 | 32.0* | -2.1 | -1.5 | 4.0% | 28.9%
Cc1ccc(Cl)cc1-n1ncc2c(N3CCN(Cc4ccccc4)CC3)ncnc21 | 7.3 | · | · | · | · | · | ·
COc1ccc(C(=O)CN2CCN(c3ncccn3)CC2)cc1 | -33.4 | 80.2* | 39.2* | 13.8 | -4.1 | 26.1% | 26.8%
CC(C)OC(=O)C(CC(=O)O)NCc1ccccc1 (stereo not given) | 4.1 | -0.6 | 68.2* | -0.8 | -1.7 | -8.1% | -3.9%
COc1ccc(CN2CCN(c3ccccn3)CC2)cc1OCc1ccccc1 | -21.4 | 71.6* | 87.0* | ? | 10.0 | -0.9% | ?
Cc1ccc2[nH]c3c(c2c1)CNCC3 | -7.0 | 0.8 | 2.8 | 0.0 | -22.2 | · | ·
COc1ccccc1N1CCN(CC(=O)Nc2c(C)n[nH]c2C)CC1 | -21.4 | 67.2* | 53.4* | -2.1 | -20.7 | -10.0% | 7.1%
COc1ccc(CNCC2COc3ccccc3O2)cc1 (stereo not given) | -34.3 | 62.8* | 139.9* | -5.9 | -26.2 | 14.6% | 9.5%
CC(C)CC[n+]1ccccc1/C=C/c1ccc(N(C)C)cc1 | 10.6 | 10.4 | 4.6 | -1.8 | -9.7 | 10.4% | 17.1%
COc1ccc(C(=O)Oc2ccc3c(c2)OCO3)cc1OC | 0.1 | 4.7 | 10.0 | -3.7 | 3.5 | · | ·
Cc1ccccc1Cn1c(CN2CCC(C(=O)NCCN(C)C)CC2)cc2ccccc21 | 4.2 | 1.7 | · | · | · | · | ·
CCc1nc(C)cn1S(=O)(=O)c1cc(C)c(OC)cc1C | -22.0 | 63.6* | -19.6 | -4.7 | -2.5 | 5.0% | 3.0%
Cc1cc(OCC(O)CN2CCc3ccccc3C2)cc(C(C)C)c1 (stereo not given) | 14.3 | -0.6 | -4.9 | ? | -38.4 | · | ·
CC1=CC2=NC(=O)CC(C)(C(=O)N(CC(=O)NC(C)(C)C)C3CCCC3)N2C=C1 (stereo not given) | 4.0 | -1.0 | -1.8 | 0.1 | 3.0 | · | ·
COc1cc(OC)cc(-c2c(-c3cccs3)c3cc(-c4ccc(N(C)C)nc4)ccc3n2C)c1 | 19.8 | -0.4 | 2.8 | -3.7 | -3.3 | 1.7% | 14.0%
O=C(/C=C/c1cccc(C(F)(F)F)c1)NNC(=O)c1ccncc1 | -5.9 | -0.2 | 4.7 | -4.8 | -68.8 | -11.4% | -7.0%
COc1ccc(N=C2NC(=O)S/C2=C\c2ccc(N(C)C)cc2)cc1 | -19.6 | 14.2 | -14.9 | -4.8 | -47.1 | -25.3% | -13.3%
Cc1ccc(NC(=O)N2CCCC(c3ccccc3)C2)cc1 (stereo not given) | · | · | · | ? | -0.9 | 4.4% | 8.4%
O=C(NC(=S)Nc1ccc(CN2CCOCC2)cc1)c1ccc([N+](=O)[O-])cc1Cl | -0.2 | 5.6 | 15.8 | 1.3 | -16.1 | · | ·
COc1cc(CNCCCN2CCOCC2)cc(Br)c1OCc1ccc(Cl)cc1 | -5.9 | 3.2 | -1.6 | 4.2 | 2.5 | · | ·
CCCN(CCC)CCNC(=O)c1cc2c(-c3ccccc3F)nn(C)c2s1 | -15.5 | 42.6* | 41.5* | 66.7* | ? | -3.0% | ?
